# Tb PYK inh = inhibitors of Trypanosoma brucei pyruvate kinase; Potency, µM (titrated, usually from 76.8 µM), hits mostly inhibitors; AID 624173; TbPYK enzyme, Kinase-Glo Plus ATP luminescence, 45 min; actives 0.12% (n = 410,000); further: nearly all actives have a fitted effect of over 50% in size
#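 TbPYK + substrate in 50 mM TEA pH 7.2, 100 mM KCl, 10 mM MgCl2, 0.05% BSA, 0.01% Tween-20; cpd pinned; ADP 130 uM final; 45 min RT; Kinase-Glo Plus 10 min; luminescence endpoint.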
# RE007 growth inh = less growth of the S. pombe RE007 Vpr strain. S. pombe RE007 Vpr strain, BacTiter-Glo ATP luminescence, 24 h. AID 651644. actives 0.21% (n = 360,000). Potency, µM (highest dose often 92.2 µM), actives largely listed as inhibitors; active means well fitted falling curve with a large enough effect; inconclusive means small, poorly fitted or top-dose-only effect; inactive means no such curve, though single readings can be large or run the other way; further: nearly all actives have a fitted effect of over 50% in size
#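 Fission yeast RE007 carrying one integrated HIV-1 vpr copy, seeded at OD 0.01 in PMG+AL medium with 23 nL pinned compound. Grown 24 h at 30 degrees; viability read by BacTiter-Glo luminescence after 5 min.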
# Sm TGR inh = blocks Schistosoma mansoni thioredoxin glutathione reductase | purified TGR, DTNB reduction, TNB absorbance 405 nm | Potency, µM (top dose mostly 114 µM), hits mostly inhibitors | actives 3% (n = 360,000) | AID 485364; further: nearly all actives have a fitted effect of over 60% in size
#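 TGR 20 nM + NADPH 100 uM (dispensed conc.), cpd preinc 15 min RT; start with NADPH (500 uM addition) then DTNB (15 mM addition). Kinetic TNB absorbance, 405 nm filter. Four-parameter Hill fit across titration.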
# LmPK inh = blocks Leishmania mexicana pyruvate kinase activity. AID 1721. Potency, µM (doses to about 57.5 µM), usual class: inhibitors. actives 0.37% (n = 290,000). purified LmPK, Kinase-Glo ATP luminescence, 1 h
# Target sequence (Q27686 whole entry, looked up): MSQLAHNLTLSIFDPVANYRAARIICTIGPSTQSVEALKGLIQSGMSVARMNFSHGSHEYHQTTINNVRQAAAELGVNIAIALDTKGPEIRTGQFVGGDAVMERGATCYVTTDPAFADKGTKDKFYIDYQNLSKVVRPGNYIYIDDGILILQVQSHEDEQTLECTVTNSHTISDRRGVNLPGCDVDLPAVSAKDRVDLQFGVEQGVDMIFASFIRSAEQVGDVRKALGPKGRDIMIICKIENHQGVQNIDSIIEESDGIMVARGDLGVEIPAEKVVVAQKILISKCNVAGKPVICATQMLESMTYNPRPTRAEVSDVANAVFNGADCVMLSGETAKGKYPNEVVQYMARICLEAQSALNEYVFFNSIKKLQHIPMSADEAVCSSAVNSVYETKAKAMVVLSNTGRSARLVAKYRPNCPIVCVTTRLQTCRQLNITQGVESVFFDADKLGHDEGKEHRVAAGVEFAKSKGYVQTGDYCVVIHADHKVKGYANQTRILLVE
#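 Pyruvate kinase activity monitored as ATP production (luciferase luminescence). Conditions: 0.1 nM enzyme, 0.5 mM PEP, 0.1 mM ADP, 1 h, RT; normalized against uninhibited and no-enzyme wells.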
# Hits are given with their value; n = inactive; u = inconclusive; x = no result given; [ ] = remark or other dose. Rows were chosen to be rich in hits. Some 3% of all compounds tested hit in one or more screens of this group. Unless noted, the call rests on the fitted dose curve; in most records, active means well fitted curve in the direction sought with a large enough effect; inconclusive means small, poorly fitted or top-dose-only effect, or another doubt; inactive means no such curve, though single readings can be large; an effect the other way counts as inactive or inconclusive.
SMILES,Tb PYK inh,RE007 growth inh,Sm TGR inh,LmPK inh
CCn1cc2nc(SCC(=O)Nc3ccccc3F)n(Cc3ccc(C)cc3)c(=O)c2n1,n,x,n,x
Cc1c(N=C2C=C(Br)C(=O)C(Br)=C2)c(=O)n(-c2ccccc2)n1C,n,u,2.8µM,u
Cn1nnnc1SCC(=O)NCCCc1ccccc1,n,n,n,n
O=S(=O)(c1ccc(F)cc1)c1nc(-c2ccccc2F)oc1N1CCCCC1,n,n,10µM,n
Cc1ccc(-n2nc(CO)c(C(=O)NCc3cccnc3)n2)cc1C,n,x,n,x
CCCCN(C(=O)c1ccc(-c2ccc(Cl)cc2)o1)c1c(N)n(CCCC)c(=O)[nH]c1=O,n,n,n,x
Cc1ccc(-c2onc(C)c2C)cc1S(=O)(=O)Nc1cccc(Cl)c1C,n,x,n,x
CCN(CC)S(=O)(=O)c1cccc(-c2n[nH]c(=S)n2CC(C)C)c1,8.9µM,n,n,u
COc1ccc2c(c1OC)C(=O)OC2Nc1nc(-c2cc3ccccc3oc2=O)cs1 (stereo not given),n,u,n,22.4µM
c1ccc(-c2ccc(-c3nc(-c4ccccn4)no3)cc2)cc1,u,40µM,n,14µM
CCC(=O)c1cn(CC(=O)Nc2ccc(C)cc2)c2ccccc12,n,n,100µM,n
COc1cc(/C=C2\SC(c3ccc(C)cc3)=NC2=O)cc(OC)c1OC,u,n,n,u
Cc1ccc(/C=c2/sc3nnc(-c4ccccc4Cl)n3c2=O)o1,n,n,39.8µM,n
CCN(CC)S(=O)(=O)c1cccc(-c2n[nH]c(=S)n2Cc2ccccc2)c1,5.6µM,n,n,n
O=[N+]([O-])c1ccc(S(=O)Cc2ccccc2)c([N+](=O)[O-])c1 (stereo not given),n,5.62µM,x,x
N#Cc1c(N)nc(SCc2ccccc2)c(C#N)c1-c1ccco1,n,n,50.1µM,n
COc1ccccc1NC(=O)c1c(NCc2ccc(C)o2)sc2c1CCCCC2,u,x,2µM,x
O=C1C2C3C=CC(C4CC34)C2C(=O)N1Cc1ccco1 (stereo not given),n,n,50µM,n
Nc1c(Cl)cnn(-c2ccccc2)c1=O,n,n,x,x
NCC[C@H](O)C(=O)N[C@@H]1C[C@H](N)[C@@H](O[C@H]2O[C@H](CN)CC[C@H]2N)[C@H](O)[C@H]1O[C@H]1O[C@H](CO)[C@@H](O)[C@H](N)[C@H]1O,n,x,x,x
COc1ccc(NC(=O)C2CCCN(S(=O)(=O)c3ccc(F)cc3)C2)cc1 (stereo not given),n,x,n,x
Cc1ccccc1-n1c(=O)c2c3c(sc2n2cnnc12)CCCC3,n,x,n,x
O=C1CC(N2CCN(c3ccccn3)CC2)C(=O)N1CC(c1ccccc1)c1ccccc1 (stereo not given),n,n,7.08µM,n
Cc1ccc(-c2cc(-c3ccc(C)o3)nc(N)c2C#N)cc1,28µM,u,3.2µM,n
OCCCc1nc2n(n1)C(c1ccccc1Cl)C=C(c1cccs1)N2 (stereo not given),u,n,28µM,n
SMILES,Tb PYK inh,RE007 growth inh,Sm TGR inh,LmPK inh
Cc1sc2nc(CN3CCCCC3)nc(Nc3ccc4c(c3)OCCO4)c2c1C,n,n,n,n
CC(=O)Nc1ccn(C2COC(COC(=O)c3ccccc3)O2)c(=O)n1 (stereo not given),n,x,x,x
CCOc1cc(C(=O)NC(=S)Nc2ccc(Cl)c(C(=O)O)c2)cc(OCC)c1OCC,n,n,32µM,n
CCCNC(=O)CS(=O)Cc1nc(-c2ccc(OC)cc2)oc1C (stereo not given),n,n,50µM,n
O=C(O)c1ccc(N2Cc3ccccc3C2)cc1O,u,n,u,14µM
O=S(=O)(c1ccccc1)c1nc(-c2ccc(F)cc2)oc1N1CCCCCC1,n,x,n,x
COc1ccc(Cn2c(C)ccc2C)cc1,n,n,32µM,n
Cc1ccc(C(=O)Nc2nc3c(s2)CCCC3)o1,n,u,n,25µM
Cc1oc(-c2ccccc2F)nc1CS(=O)CC(=O)NCc1ccccc1 (stereo not given),n,n,n,n
CO[C@@H]1[C@H](N(C)C(=O)c2ccccc2)C[C@H]2O[C@]1(C)n1c3ccccc3c3c4c(c5c6ccccc6n2c5c31)C(=O)NC4,n,x,x,x
COc1ccc(C(=O)C2CCCN(C(=O)CCc3ccccn3)C2)c(C)c1 (stereo not given),n,n,n,n
Cc1ccc(OCCNC(=O)c2ccccc2OCc2c(C)noc2C)cc1,n,n,n,x
Cc1cccc(N2CCN(CCCNc3ncnc4onc(-c5ccc(Cl)cc5)c34)CC2C)c1 (stereo not given),n,x,n,x
CCc1ccc2nc(N(Cc3cccnc3)C(C)=O)sc2c1,n,x,n,x
COc1cc(/C=N/n2cc(-c3ccccc3)[nH]c2=S)cc(OC)c1O,1.12µM,n,n,2.51µM
CCCN1C(=O)/C(=C/c2ccc(C)o2)SC1=Nc1ccc(OCC)cc1,n,n,u,n
CC(=O)C1=NOC2C(=O)N(c3ccc(Cl)cc3)C(=O)C12 (stereo not given),n,n,3.55µM,n
COC(=O)c1ccc(Nc2ncnc3c2nc2n3CCCC2)cc1,n,x,n,x
CCOC(=O)N1CCN(CC(O)COc2ccccc2C(C)C)CC1 (stereo not given),n,n,n,n
CCOC(=O)C(C(=O)OCC)c1cc(Br)c2noc3c2c1C(=O)c1ccccc1-3,n,u,0.631µM,n
Oc1ccc(Cl)cc1C1=NNC(c2ccc(Cl)cc2)C1 (stereo not given),n,n,u,n
O=C(NCc1ccccc1F)c1cccc(NC(=O)N2CCSc3ncccc32)c1,n[15.4 µM],x,n,x
COc1ccc(N2CCN(c3nc4ccc(C)cn4c(=O)c3C=O)CC2)cc1,n,n,n,n
N#CC1=C(N)C2=CCCC[C@H]2[C@H](c2ccc(Br)cc2)C1(C#N)C#N,n,n,31.6µM,n
CC(C)N=C1NN=C(c2cccs2)C(CC(=O)O)S1 (stereo not given),n,n,16µM,n
SMILES,Tb PYK inh,RE007 growth inh,Sm TGR inh,LmPK inh
O=C(OCc1cc(Cl)ccc1OC(F)F)c1cncc(Br)c1,n,n,n,n
Cc1cc(/C=N/NC(=O)C(O)(c2ccccc2)c2ccccc2)c(C)n1-c1cccc(C(=O)O)c1,n,n,32µM,n
Cc1noc(/C=C/c2ccco2)c1S(=O)(=O)N1CCC(C(=O)N2c3ccccc3CC2C)CC1 (stereo not given),n,n,40µM,n
Cc1cc2nnc(SCC(=O)Nc3ccc(F)c(Cl)c3)n2c2ccccc12,n,x,n,x
CCn1cc(C(=O)OCC(=O)Nc2ccc(F)cc2F)c(=O)c2ccc(C)nc21,n,x,n,x
CN(C)C(C(=O)NC1CCCCC1)c1ccc(Cl)cc1 (stereo not given),n,n,n,n
COc1cc(/C=C2\SC(c3ccc(C)cc3)=NC2=O)ccc1O,u,n,u,28.2µM
CN(C)CCNc1oc(-c2ccc(COc3ccc(Cl)cc3)o2)nc1C#N,n,x,u,x
O=C(CN1C(=O)C2CC=CCC2C1=O)Nc1ccc(Br)cc1 (stereo not given),n,n,n,n
C#CC(C)(C)NS(=O)(=O)c1cc(-c2nnc(Nc3ccc(C)cc3)c3ccccc23)ccc1C,n,x,n,x
O=C(NCC(c1ccco1)S(=O)(=O)c1cccs1)c1c(F)cccc1F (stereo not given),n,x,0.71µM,x
CCN(CC)CCCNC(=O)c1ccccc1C,n,n,n,n
CC(C)(C)c1ccc(C(=O)NCCC(=O)N2CCC3(CC2)NCCc2[nH]cnc23)cc1,n,n,n,n
CCCN(CC1CC1)C(=O)CSc1nnc(-c2ccco2)n1N,x,x,50µM,n
CCCCn1c(N)c(N(CCOC)C(=O)c2cc(-c3ccccc3)nc3ccccc23)c(=O)[nH]c1=O,n,n,n,x

# Screening results: PubChem, National Center for Advancing Translational Sciences (NCATS)
